# In all, about 5,500 compounds went through this assay and about 2,000 (36%) were called active. Not shown: some 18% with an inconclusive outcome. The list shows a part of the results. Values without a mark were called inactive. Cut-off read from the data, not from the text of the source: active = normalized growth mostly below about 0.91 (no sharp cut-off); inconclusive = no clear call, values can overlap the other calls; inactive = mostly above about 0.92.
# Assay: chemical genetic growth profiling, strain panel (AID 1159580);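 note: tested at 20 µM; growth read once vehicle control cultures reached saturation at 30 °C; 1 = growth at the plate median or of vehicle wells; lower values mean less growth of the strain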
# Conditions: growth OD
# [1] = S. cerevisiae deletion strains, locus YHR030C, strain SLT2, stronger effect = lower value
# [2] = S. cerevisiae deletion strains, locus YJL095W, strain BCK1, stronger effect = lower value
smiles,measurement,setting,value
COc1ccc(-c2coc3c(O)c(O)c(OC)cc3c2=O)cc1,normalized growth,[1],0.96
same,normalized growth,"S. cerevisiae deletion strains, locus YHR079C, strain IRE1, stronger effect = lower value",0.969
same,normalized growth,[2],0.955
same,normalized growth,"S. cerevisiae deletion strains, locus YJR066W, strain TOR1, stronger effect = lower value",0.912
same,normalized growth,"S. cerevisiae deletion strains, locus YLR113W, strain HOG1, stronger effect = lower value",0.955
same,normalized growth,"S. cerevisiae deletion strains, locus YNL183C, strain NPR1, stronger effect = lower value",0.888
same,normalized growth,"S. cerevisiae deletion strains, locus YOR231W, strain MKK1, stronger effect = lower value",0.971
same,normalized growth,"S. cerevisiae deletion strains, locus YPL256C, strain CLN2, stronger effect = lower value",0.953
COc1ccc(-c2coc3c(OC)c(O)ccc3c2=O)cc1,normalized growth,"S. cerevisiae deletion strains, locus YBR021W, strain FUR4, stronger effect = lower value",0.951
same,normalized growth,"S. cerevisiae deletion strains, locus YBR229C, strain ROT2, stronger effect = lower value",0.92
same,normalized growth,"S. cerevisiae deletion strains, locus YCL029C, strain bik1, stronger effect = lower value",0.97
same,normalized growth,"S. cerevisiae deletion strains, locus YDL035C, strain GPR1, stronger effect = lower value",0.935
same,normalized growth,"S. cerevisiae deletion strains, locus YDL074C, strain BRE1, stronger effect = lower value",0.9
same,normalized growth,"S. cerevisiae deletion strains, locus YDL101C, strain DUN1, stronger effect = lower value",0.928
same,normalized growth,"S. cerevisiae deletion strains, locus YDL134C, strain PPH21, stronger effect = lower value",0.888 (active)
same,normalized growth,"S. cerevisiae deletion strains, locus YDL185W, strain tfp1, stronger effect = lower value",0.949
same,normalized growth,"S. cerevisiae deletion strains, locus YDL192W, strain arf1, stronger effect = lower value",0.931
same,normalized growth,"S. cerevisiae deletion strains, locus YDR101C, strain arx1, stronger effect = lower value",0.944
same,normalized growth,"S. cerevisiae deletion strains, locus YDR162C, strain NBP2, stronger effect = lower value",0.792 (active)
same,normalized growth,"S. cerevisiae deletion strains, locus YDR318W, strain mcm21, stronger effect = lower value",0.951
same,normalized growth,"S. cerevisiae deletion strains, locus YDR388W, stronger effect = lower value",0.965
same,normalized growth,"S. cerevisiae deletion strains, locus YDR502C, strain sam2, stronger effect = lower value",0.953
same,normalized growth,"S. cerevisiae deletion strains, locus YEL061C, strain CIN8, stronger effect = lower value",0.958
same,normalized growth,"S. cerevisiae deletion strains, locus YER110C, stronger effect = lower value",0.953
same,normalized growth,"S. cerevisiae deletion strains, locus YER155C, strain BEM2, stronger effect = lower value",0.997
same,normalized growth,"S. cerevisiae deletion strains, locus YER167W, strain BCK2, stronger effect = lower value",0.956
same,normalized growth,"S. cerevisiae deletion strains, locus YGL078C, strain dbp3, stronger effect = lower value",0.961
same,normalized growth,"S. cerevisiae deletion strains, locus YGL086W, strain mad1, stronger effect = lower value",0.929 (active)
same,normalized growth,"S. cerevisiae deletion strains, locus YGL248W, strain PDE1, stronger effect = lower value",0.927
same,normalized growth,"S. cerevisiae deletion strains, locus YGR135W, strain pre9, stronger effect = lower value",0.931
same,normalized growth,"S. cerevisiae deletion strains, locus YGR252W, strain gcn5, stronger effect = lower value",0.826
same,normalized growth,[1],0.976
same,normalized growth,"S. cerevisiae deletion strains, locus YHR079C, strain IRE1 (second series), stronger effect = lower value",0.946
same,normalized growth,"S. cerevisiae deletion strains, locus YHR094C, strain hxt1, stronger effect = lower value",0.952
same,normalized growth,"S. cerevisiae deletion strains, locus YHR129C, strain ARP1, stronger effect = lower value",0.96
same,normalized growth,"S. cerevisiae deletion strains, locus YHR200W, strain rpn10, stronger effect = lower value",0.936
same,normalized growth,"S. cerevisiae deletion strains, locus YIL066C, strain RNR3, stronger effect = lower value",0.882
same,normalized growth,"S. cerevisiae deletion strains, locus YIL073C, strain SPO22, stronger effect = lower value",0.884
same,normalized growth,"S. cerevisiae deletion strains, locus YIL125W, strain kgd1, stronger effect = lower value",0.967
same,normalized growth,"S. cerevisiae deletion strains, locus YIR030C, strain dcg1, stronger effect = lower value",0.962
same,normalized growth,[2],0.813
same,normalized growth,"S. cerevisiae deletion strains, locus YJL134W, strain LCB3, stronger effect = lower value",0.968
same,normalized growth,"S. cerevisiae deletion strains, locus YJL168C, strain set2, stronger effect = lower value",0.963
same,normalized growth,"S. cerevisiae deletion strains, locus YJL187C, strain SWE1 (second series), stronger effect = lower value",0.916
same,normalized growth,"S. cerevisiae deletion strains, locus YJR043C, strain POL32, stronger effect = lower value",0.914
same,normalized growth,"S. cerevisiae deletion strains, locus YKL009W, strain mrt4, stronger effect = lower value",0.928
same,normalized growth,"S. cerevisiae deletion strains, locus YKL068W, stronger effect = lower value",0.946
same,normalized growth,"S. cerevisiae deletion strains, locus YKL085W, strain MDH1 (second series), stronger effect = lower value",0.944
same,normalized growth,"S. cerevisiae deletion strains, locus YKL085W, strain MDH1, stronger effect = lower value",0.944
same,normalized growth,"S. cerevisiae deletion strains, locus YKL190W, strain CNB1, stronger effect = lower value",0.958
same,normalized growth,"S. cerevisiae deletion strains, locus YKR001C, strain vps1, stronger effect = lower value",0.896 (active)
same,normalized growth,"S. cerevisiae deletion strains, locus YLR039C, strain RIC1, stronger effect = lower value",0.861
same,normalized growth,"S. cerevisiae deletion strains, locus YLR058C, strain SHM2, stronger effect = lower value",0.931
same,normalized growth,"S. cerevisiae deletion strains, locus YLR102C, strain apc9, stronger effect = lower value",0.965
same,normalized growth,"S. cerevisiae deletion strains, locus YLR262C, strain YPT6, stronger effect = lower value",0.86
same,normalized growth,"S. cerevisiae deletion strains, locus YLR268W, strain sec22, stronger effect = lower value",0.942
same,normalized growth,"S. cerevisiae deletion strains, locus YLR330W, strain CHS5, stronger effect = lower value",0.953
same,normalized growth,"S. cerevisiae deletion strains, locus YLR342W, strain FKS1 (second series), stronger effect = lower value",0.86
same,normalized growth,"S. cerevisiae deletion strains, locus YLR371W, strain rom2, stronger effect = lower value",0.969
same,normalized growth,"S. cerevisiae deletion strains, locus YLR418C, strain cdc73, stronger effect = lower value",0.808 (active)
same,normalized growth,"S. cerevisiae deletion strains, locus YML016C, strain PPZ1, stronger effect = lower value",0.963
same,normalized growth,"S. cerevisiae deletion strains, locus YML032C, strain rad52, stronger effect = lower value",0.958
same,normalized growth,"S. cerevisiae deletion strains, locus YML124C, strain tub3, stronger effect = lower value",0.952
same,normalized growth,"S. cerevisiae deletion strains, locus YMR078C, strain ctf18, stronger effect = lower value",0.95
same,normalized growth,"S. cerevisiae deletion strains, locus YMR223W, strain ubp8, stronger effect = lower value",0.943
same,normalized growth,"S. cerevisiae deletion strains, locus YMR307W, strain GAS1, stronger effect = lower value",0.769
same,normalized growth,"S. cerevisiae deletion strains, locus YNL067W, strain RPL9B, stronger effect = lower value",0.918
same,normalized growth,"S. cerevisiae deletion strains, locus YNL233W, strain BNI4, stronger effect = lower value",0.892
same,normalized growth,"S. cerevisiae deletion strains, locus YNL250W, strain rad50, stronger effect = lower value",0.968
same,normalized growth,"S. cerevisiae deletion strains, locus YNL271C, strain bni1, stronger effect = lower value",0.945
same,normalized growth,"S. cerevisiae deletion strains, locus YNL298W, strain CLA4, stronger effect = lower value",0.94
same,normalized growth,"S. cerevisiae deletion strains, locus YNL307C, strain MCK1, stronger effect = lower value",0.896 (active)
same,normalized growth,"S. cerevisiae deletion strains, locus YNR052C, strain pop2, stronger effect = lower value",0.964
same,normalized growth,"S. cerevisiae deletion strains, locus YOL006C, strain TOP1, stronger effect = lower value",0.742
same,normalized growth,"S. cerevisiae deletion strains, locus YOL012C, strain htz1",0.945
same,normalized growth,"S. cerevisiae deletion strains, locus YOL147C, strain pex11, stronger effect = lower value",0.966
same,normalized growth,"S. cerevisiae deletion strains, locus YOR061W, strain CKA2, stronger effect = lower value",0.933
same,normalized growth,"S. cerevisiae deletion strains, locus YOR069W, strain VPS5, stronger effect = lower value",0.969
same,normalized growth,"S. cerevisiae deletion strains, locus YOR136W, strain idh2, stronger effect = lower value",0.98
same,normalized growth,"S. cerevisiae deletion strains, locus YOR144C, strain elg1, stronger effect = lower value",0.966
same,normalized growth,"S. cerevisiae deletion strains, locus YOR184W, strain ser1, stronger effect = lower value",0.876
same,normalized growth,"S. cerevisiae deletion strains, locus YOR316C, strain cot1, stronger effect = lower value",0.961
same,normalized growth,"S. cerevisiae deletion strains, locus YPL055C, strain LGE1, stronger effect = lower value",0.86
same,normalized growth,"S. cerevisiae deletion strains, locus YPR119W, strain clb2, stronger effect = lower value",0.977
same,normalized growth,"S. cerevisiae deletion strains, locus YPR141C, strain kar3, stronger effect = lower value",0.955
same,normalized growth,"S. cerevisiae deletion strains, locus YPR163C, strain tif3, stronger effect = lower value",0.931
same,normalized growth,"S. cerevisiae deletion strains, locus YPR167C, strain met16, stronger effect = lower value",0.954
same,normalized growth,"S. cerevisiae deletion strains, strain wtn01, stronger effect = lower value",0.962
same,normalized growth,"S. cerevisiae strains, strain wild type, stronger effect = lower value",0.95
